PLK1 PBD inh: Plk1 (human) PBD binding inhibition; P53350; Plk1 PBD phosphopeptide binding, fluorescence polarization; inhibition, %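 (tested at about 20 µM)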; actives 0.13% (n = 97,000); AID 693; in the data active means inhibition above about 34%, passing the limit was not always enough
CYP2C9 inhib: human CYP2C9 inhibition. actives 20% (n = 96,000). AID 777. CYP2C9 Supersomes, luciferin-H conversion, luminescence. P11712. inhibition, % at 5 µM;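 active means blocking of liver enzyme CYP2C9 beyond about 50% at 5 µM, limit read from the data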
CYP2C19 act: increases human CYP2C19 enzyme activity | P33261 | recombinant CYP2C19, luciferin-H EGE luminescence; active compounds read high; 0 = fully inhibited enzyme, 1 = untreated enzyme | activation factor at 5 µM | 96,000 tested, under 10 active;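 active means activation factor of at least 2 at 5 µM in the primary screen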;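 further: 0 = wells with 2.5 mM tranylcypromine and 1 = vehicle-only wells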
Target sequence (P33261 whole entry, looked up): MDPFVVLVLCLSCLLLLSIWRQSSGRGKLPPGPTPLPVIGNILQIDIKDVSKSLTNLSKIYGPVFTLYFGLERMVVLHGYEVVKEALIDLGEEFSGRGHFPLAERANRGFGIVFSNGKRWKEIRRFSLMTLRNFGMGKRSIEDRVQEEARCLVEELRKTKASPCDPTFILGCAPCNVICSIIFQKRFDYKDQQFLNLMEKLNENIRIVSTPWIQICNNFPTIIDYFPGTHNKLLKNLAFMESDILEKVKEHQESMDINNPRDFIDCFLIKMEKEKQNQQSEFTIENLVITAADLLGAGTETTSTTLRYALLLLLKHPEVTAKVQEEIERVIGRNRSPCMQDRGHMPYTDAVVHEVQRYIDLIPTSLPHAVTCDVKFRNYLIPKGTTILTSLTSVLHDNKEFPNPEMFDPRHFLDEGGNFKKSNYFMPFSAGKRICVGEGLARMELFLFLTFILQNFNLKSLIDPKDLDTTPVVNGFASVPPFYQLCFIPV
PLK1 kinase inh: blocks human PLK1 kinase activity; recombinant PLK1 kinase, TR-FRET peptide phosphorylation; actives 0.53% (n = 97,000); inhibition, % at 10 µM;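 active means inhibition of 50% or more in the single-concentration screen; inactive means inhibition below 50%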;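 further: 0% = DMSO max control and 100% = H-89 dihydrochloride min control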
CYP2C9 activ: activators of human CYP2C9. P11712. recombinant CYP2C9, luciferin-H conversion, luminescence; active compounds read high; factor 1 = untreated enzyme, 0 = blocked. activation factor at 5 µM. actives 1.4% (n = 96,000). AID 1024;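 active means activation factor of 2 or more for CYP2C9 at a 5 µM dose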;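 further: 0 = sulfaphenazole-blocked wells and 1 = vehicle-only wells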
CYP2C19 inh: human CYP2C19 inhibition; CYP2C19 Supersomes, luciferin-H EGE luminescence, 30 min; inhibition, % at 5 µM; actives 21% (n = 96,000); P33261;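 active means CYP2C19 inhibition above a set limit at 5 µM in the primary screen, cut at about 50% in these data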;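 further: plate controls were negative control wells for no effect and 2.5 mM tranylcypromine positive control for full effect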
Starred values were filed as active, the others as inactive; · = no result shown. Shown are actives, neighbours in structure and some others; about 28% of the full set was active somewhere.

SMILES | PLK1 PBD inh | CYP2C9 inhib | CYP2C19 act | PLK1 kinase inh | CYP2C9 activ | CYP2C19 inh
Cc1cccc(-c2noc(CN(C(=O)c3ccc(Br)o3)C(C)C)n2)c1 | -6 | 56* | 0.5 | -18 | 0.4 | 46
O=C(NCCCn1ccnc1)Nc1ccc(Cl)c(Cl)c1 | 9 | 100* | 0.2 | -10 | 0 | 76*
Cc1nc2c(c3c1[nH]c1ccccc13)C(=O)CC(C)(C)C2 | -35 | -183 | 0.6 | -7 | 2.8* | 39
COc1ccccc1OCC(=O)Nc1ccc(Cl)cc1 | -11 | · | · | -5 | · | ·
COc1cc(/C=N/Nc2nc3ccccc3o2)cc(OC)c1O | 20 | 28 | 0.8 | -6 | 0.7 | 18
CCC(=O)Nc1ccc2nc(C3CC3)n(Cc3ccccc3)c(=O)c2c1 | -11 | -2 | 1 | -4 | 1 | -3
CCOC(=O)C1=C(CSc2nc3c(cc2C#N)CN(C)CC3)OC(N)=C(C#N)C1c1ccc(F)cc1 (stereo not given) | -42 | 86* | 0.1 | 6 | 0.1 | 92*
Nc1ccc(C23CC4CC(CC(O)(C4)C2)C3)cc1 | -26 | 24 | 0.1 | -13 | 0.8 | 91*
O=C(c1ccccc1)N1CCCC(c2ccc(Cl)cc2)=N1 | 23 | 45 | 0.4 | 5 | 0.6 | 57*
COc1ccccc1NC(=O)N1CCCC(c2nc3c(nnn3Cc3ccc(C)cc3)c(=O)[nH]2)C1 (stereo not given) | -23 | 27 | 0.3 | -7 | 0.7 | 67*
COc1ccc(CC(=O)Nc2cc(C)on2)cc1 | -12 | 2 | 0.7 | -6 | 1 | 26
CCOC(=O)CN1NC2(CCC(C)CC2)NC1=S (stereo not given) | 18 | -2 | 0.4 | -3 | 1 | 61*
c1csc(-c2nn3c(-c4ccncc4)nnc3s2)c1 | · | 32 | 0.6 | · | 0.7 | 36
COc1cc(/C=N/NC(=O)COc2ccc(Cl)cc2)ccc1OS(=O)(=O)c1ccc(C)cc1 | -8 | 64* | 0.6 | -5 | 0.4 | 37
COc1ccc2c(=O)c(N3C(=O)c4ccccc4C3=O)coc2c1 | -7 | 7 | 1 | -18 | 0.9 | 2
Cc1ccc(-n2nnc3c(SCC(=O)NCC4CCCO4)ncnc32)cc1 (stereo not given) | -25 | 64* | 0.6 | -3 | 0.4 | 45
O=C(NC1CCCC1)c1ccc(CSCc2ccccc2F)o1 | 0 | 86* | 0.1 | -11 | 0.1 | 92*
CC1Cc2ccccc2N1C(=O)COc1nc2ccccc2nc1N1CCOCC1 (stereo not given) | 1 | 47 | 0.8 | -8 | 0.5 | 20
Cc1nn(-c2ccccc2)c(C)c1/C=N/NC(=O)c1cc(C2CC2)[nH]n1 | 14 | 58* | 0.4 | -5 | 0.4 | 60*
Cc1cc(C)n2nc(SCC(=O)N(C)c3ccccc3)nc2n1 | 3 | -18 | 1.1 | -11 | 1.2 | -9
O=c1oc2ccccc2cc1-c1nnc(NCc2ccco2)s1 | -11 | -17 | 0.9 | 4 | 1.2 | 5
CCOC(=O)c1c(C)[nH]c(N=Nc2ccccc2)c1C | -6 | 33 | 0.8 | -4 | 0.7 | 19
Cc1ccc(-c2nnc(N3CCOCC3)c3ccccc23)cc1S(=O)(=O)NCC1CCCO1 (stereo not given) | · | 71* | 0.5 | · | 0.3 | 47
CN(CC(=O)O/N=C(\N)c1ccc([N+](=O)[O-])cc1)S(=O)(=O)c1ccccc1 | -9 | -5 | 0.9 | -3 | 1.1 | 14
COc1ccc(Cl)cc1C(=O)Nc1nnn(C)n1 | 6 | -100 | 1.1 | -13 | 2* | -7
SMILES | PLK1 PBD inh | CYP2C9 inhib | CYP2C19 act | PLK1 kinase inh | CYP2C9 activ | CYP2C19 inh
CCOC(=O)C1=C(C)OC(N)=C(C#N)C1C1CCCCC1 (stereo not given) | · | 31 | 0.2 | · | 0.7 | 84*
CCn1nnnc1-c1ccc(OC)c(S(=O)(=O)Nc2ccc(C(=O)OC)cc2)c1 | -2 | 35 | 0.8 | -8 | 0.7 | 23
O=C(c1cc(=O)[nH]c2ccccc12)N1CCN(S(=O)(=O)c2ccc3ccccc3c2)CC1 | -12 | 6 | 0.9 | -4 | 0.9 | 10
COc1ccc(CS(=O)(=O)/C(Cl)=C(/Cl)C(=O)Nc2ccc(OC)nc2)cc1 | 4 | 68* | 0.6 | -4 | 0.3 | 45
COc1ccccc1NC(=O)CSc1nnc(C)o1 | -16 | -4 | 1 | -8 | 1 | -2
O=c1n(S(=O)(=O)c2cccc3cccnc23)c2ccccc2n1S(=O)(=O)c1cccc2cccnc12 | 3 | 48 | 0.8 | 1 | 0.5 | 17
CCCC(CCC)C(=O)Nc1cccc(C(=O)O)c1 | 7 | -9 | 1.1 | -11 | 1.1 | -6
COc1ccc(-c2nnc(-c3cccnc3)o2)cc1 | -6 | 9 | 0.8 | -10 | 0.9 | 22
O=C(CSc1nnc2ccccn12)NC(=O)NC1CCCCC1 | -6 | 2 | 1 | -16 | 1 | 4
Cn1c(SCC(=O)NCC2CCCO2)nnc1-c1c[nH]c2ccccc12 (stereo not given) | -3 | -1 | 0.9 | -9 | 1 | 11
O=c1[nH]c2ccccc2n1CCCSCCCn1c(=O)[nH]c2ccccc21 | · | 88* | 0.8 | · | 0.1 | 16
CCn1c(=O)c(C(=O)NCc2ccc(OC)c(OC)c2)c(O)c2ccccc21 | -1 | 95* | 0.6 | -11 | 0 | 40
O=C(c1ccc(Cl)cc1)c1oc2ccccc2c1CS(=O)c1ccccc1 (stereo not given) | 42 | 26 | 0.7 | -6 | 0.7 | 28
COC(=O)c1ccc(NS(=O)(=O)c2ccc3c(c2)oc(=O)n3C)cc1 | 0 | 90* | 0.1 | -6 | 0.1 | 89*
CC(C)COC(=O)C1C2C=CC3(CN(C4CCCC4)C(=O)C13)O2 (stereo not given) | · | 4 | 1 | · | 1 | -4
CCOC(=O)Cn1c(=O)oc2cc(S(=O)(=O)Nc3cc(OCC)ccc3OCC)ccc21 | -18 | 74* | 0.3 | -16 | 0.3 | 73*
O=C(c1cccc(N2C(=O)C3CC=CCC3C2=O)c1)N1CCN(c2ccccc2)CC1 (stereo not given) | -23 | · | · | -1 | · | ·
CC(C)CCN1C(=O)CCC1(C)C(=O)NC1CCCCCCC1 (stereo not given) | -18 | 13 | 0.7 | -11 | 0.9 | 27
O=S(=O)(c1ccccc1)c1nc(Nc2ccccc2N2CCOCC2)sc1Cl | 5 | 88* | 0.3 | -3 | 0.1 | 74*
Cc1ccc(-n2ncc3c(=O)n(CC(=O)N4CCCc5ccccc54)cnc32)cc1C | -6 | · | · | -7 | · | ·
c1ccc(-c2ccccc2-c2nc(-c3cccnc3)no2)cc1 | 2 | 96* | 0.3 | -6 | 0 | 73*
